# Measurements as given in ChEMBL document CHEMBL1201862, “PubChem BioAssay data set” (2004).
# Several values for one entry are separate records, joined by “and”; a condition that tells them apart may be missing. Equal values may be shown once. The whole screen tested about 1,500 compounds, of which about 140 (9.3%) were called active. No rule for the calls is given here. Only a selection was taken, and actives are over-represented in it overall.
# Assay: AlphaScreen signal interference with preloaded methylated product, dose response, artefact control for NSD2 inhibitor project, biochemical, cherry-picked samples (AID 1053174);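 also: actives lower the AlphaScreen signal from the preloaded product and count as artifacts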
row,Structure (SMILES),AbsAC35
1,CCN1/C(=C/c2ccc3cc(C)ccc3[n+]2CC)Sc2cc(C)c(C)cc21,19.3 µM (active) and 11.4 µM (active)
2,O=[N+]([O-])c1ccccc1/C=C\C=N\N1CCN(c2ccccc2)CC1,17.5 µM (active)
3,COc1ccc(S(=O)(=O)N2CCN(CC(=O)c3ccc(O)c(O)c3)CC2)cc1,12.5 µM (active)
4,Cc1ccc(NC(=O)CCCCCC2NC(=O)NC2C)cc1 (stereo not drawn),13.9 µM (active)
5,COCC/N=c1\scc(-c2ccco2)n1/N=C/c1ccc(O)c(O)c1O,11.7 µM (active)
6,O=C(O)CCNc1ccc(NCCC(=O)O)c2c1C(=O)c1ccccc1C2=O,11.8 µM (active)
7,COc1ccccc1-c1nnc2n1N=C(c1ccc(O)c(O)c1)CS2,18.5 µM (active)
8,CCN(CC)c1ccc(/C=C/c2ccc3ccc(OC)cc3[n+]2CC)cc1,11.4 µM (active)
9,Nc1ccc(Nc2ccccc2)c(S(=O)(=O)O)c1,31.6 µM (active)
10,NCCc1c(-c2ccccc2)n(-c2ccccc2)c2ccccc12,18.5 µM (active)
11,Cc1cc2c(=Cc3ccc(N(C)C)cc3)c3ccccc3n2[n+]1C,14.4 µM (active)
12,Cc1[nH]c(O)nc1C(=O)CCCCC(=O)OCC(=O)Nc1ccccn1,11.4 µM (active)
13,CN(C)C=O.O=C(O)c1ccccc1NS(=O)(=O)c1ccc(N/N=C/c2ccc(O)c(O)c2)c([N+](=O)[O-])c1,10.8 µM (active)
14,CCCn1nc([N+](=O)[O-])c(C(C#N)c2nc3ccccc3s2)c(Cl)c1=O (stereo not drawn),13.4 µM (active)
15,O=C(/C=C/c1ccc(O)c(O)c1)c1ccccc1O,20.7 µM (active)
16,CC1CCCC(C)N1/N=C/c1ccc(O)c(O)c1 (stereo not drawn),10.9 µM (active)
17,CCN(CC)c1ccc2c(-c3ccc(S(=O)(=O)O)cc3S(=O)(=O)[O-])c3ccc(=[N+](CC)CC)cc-3oc2c1,14.9 µM (active)
18,CC(C)c1ccc(S(=O)(=O)N2CCN(CC(=O)c3ccc(O)c(O)c3)CC2)cc1,14.6 µM (active)
19,Cc1ccc(C)c(S(=O)(=O)/N=C2\C=C(NS(=O)(=O)c3ccccc3)C(=O)c3ccccc32)c1,11.3 µM (active)
20,Cc1ccccc1NC1=C/C(=N\S(=O)(=O)c2ccc(C(=O)O)cc2)c2ccccc2C1=O,11.8 µM (active)
21,CCc1ccc(S(=O)(=O)/N=C2\C=C(NS(=O)(=O)c3ccccc3)C(=O)c3ccccc32)cc1,15.7 µM (active)
22,CC(=O)c1ccc2c(c1)C1C=CCC1C(C(=O)O)N2 (stereo not drawn),13.9 µM (active)
23,CCn1nc([N+](=O)[O-])c(C(C#N)c2nc3cc(C(F)(F)F)ccc3s2)c(Cl)c1=O (stereo not drawn),22.2 µM (active)
